# Measured values from paper PMC11062922 (Nature Chemical Biology, 2023).
# Like-named read-outs stand apart in the source and are kept apart here.
# How the values were obtained:
# Q6ZSR9 = Q6ZSR9 (human, UniProt Q6ZSR9); settings: read-out: apparent Kd, n = 1
# SIK2 = settings: read-out: apparent Kd, n = 1
# Sequence of Q6ZSR9 (Q6ZSR9 whole entry, looked up): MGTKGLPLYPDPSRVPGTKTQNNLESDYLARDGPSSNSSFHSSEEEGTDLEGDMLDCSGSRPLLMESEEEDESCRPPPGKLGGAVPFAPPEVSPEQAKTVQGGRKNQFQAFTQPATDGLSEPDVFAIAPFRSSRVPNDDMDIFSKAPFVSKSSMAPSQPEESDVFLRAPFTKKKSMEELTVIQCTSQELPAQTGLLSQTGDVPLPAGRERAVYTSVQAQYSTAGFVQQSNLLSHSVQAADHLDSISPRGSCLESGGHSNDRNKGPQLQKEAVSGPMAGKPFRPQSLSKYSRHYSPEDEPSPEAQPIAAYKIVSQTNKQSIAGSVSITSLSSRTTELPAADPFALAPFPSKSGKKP
substance,measurement,setting,value
Lestaurtinib,potency estimated from few doses,"Q6ZSR9; compound concentrations:100 nM and 1000 nM (sheet 'Lestaurtinib' of Supplementary Table 1),run:Lestaurtinib_02572_R1,Plate:MR015",40.6 nM
same,potency estimated from few doses,"Q6ZSR9; compound concentrations:100 nM and 1000 nM (sheet 'Lestaurtinib' of Supplementary Table 1),run:Lestaurtinib_02572_R2,Plate:MR015",74.4 nM
same,potency estimated from few doses,"Q6ZSR9; compound concentrations:100 nM and 1000 nM (sheet 'Lestaurtinib' of Supplementary Table 1),run:Lestaurtinib_02572_R3,Plate:MR015",48.9 nM
same,potency estimated from few doses,"Q6ZSR9; compound concentrations:100 nM and 1000 nM (sheet 'Lestaurtinib' of Supplementary Table 1),run:Lestaurtinib_02577_R1,Plate:MR016",63.4 nM
same,potency estimated from few doses,"Q6ZSR9; compound concentrations:100 nM and 1000 nM (sheet 'Lestaurtinib' of Supplementary Table 1),run:Lestaurtinib_02577_R2,Plate:MR016",53.4 nM
same,potency estimated from few doses,"Q6ZSR9; compound concentrations:100 nM and 1000 nM (sheet 'Lestaurtinib' of Supplementary Table 1),run:Lestaurtinib_02577_R3,Plate:MR016",59.4 nM
same,potency estimated from few doses,"Q6ZSR9; compound concentrations:100 nM and 1000 nM (sheet 'Lestaurtinib' of Supplementary Table 1),run:Lestaurtinib_02584_R1,Plate:MR017",92.8 nM
same,potency estimated from few doses,"Q6ZSR9; compound concentrations:100 nM and 1000 nM (sheet 'Lestaurtinib' of Supplementary Table 1),run:Lestaurtinib_02584_R2,Plate:MR017",64.9 nM
same,potency estimated from few doses,"Q6ZSR9; compound concentrations:100 nM and 1000 nM (sheet 'Lestaurtinib' of Supplementary Table 1),run:Lestaurtinib_02584_R3,Plate:MR017",79 nM
same,potency estimated from few doses,"Q6ZSR9; compound concentrations:100 nM and 1000 nM (sheet 'Lestaurtinib' of Supplementary Table 1),run:Lestaurtinib_02601_R1,Plate:MR018",49.8 nM
same,potency estimated from few doses,"Q6ZSR9; compound concentrations:100 nM and 1000 nM (sheet 'Lestaurtinib' of Supplementary Table 1),run:Lestaurtinib_02601_R3,Plate:MR018",44.4 nM
same,potency estimated from few doses,"Q6ZSR9; compound concentrations:100 nM and 1000 nM (sheet 'Lestaurtinib' of Supplementary Table 1),run:Lestaurtinib_02606_R2,Plate:MR019",52 nM
same,potency estimated from few doses,"Q6ZSR9; compound concentrations:100 nM and 1000 nM (sheet 'Lestaurtinib' of Supplementary Table 1),run:Lestaurtinib_02606_R3,Plate:MR019",60.4 nM
same,potency estimated from few doses,"Q6ZSR9; compound concentrations:100 nM and 1000 nM (sheet 'Lestaurtinib' of Supplementary Table 1),run:Lestaurtinib_02624_R2,Plate:MR020",61.1 nM
same,potency estimated from few doses,"Q6ZSR9; compound concentrations:100 nM and 1000 nM (sheet 'Lestaurtinib' of Supplementary Table 1),run:Lestaurtinib_02624_R3,Plate:MR020",55.5 nM
same,potency estimated from few doses,"Q6ZSR9; compound concentrations:100 nM and 1000 nM (sheet 'Lestaurtinib' of Supplementary Table 1),run:Lestaurtinib_02724_R2,Plate:MR021",51.2 nM
same,potency estimated from few doses,"Q6ZSR9; compound concentrations:100 nM and 1000 nM (sheet 'Lestaurtinib' of Supplementary Table 1),run:Lestaurtinib_02724_R3,Plate:MR021",61.2 nM
same,potency estimated from few doses,"Q6ZSR9; compound concentrations:100 nM and 1000 nM (sheet 'Lestaurtinib' of Supplementary Table 1),run:Lestaurtinib_02741_R1,Plate:MR023",77.1 nM
same,potency estimated from few doses,"Q6ZSR9; compound concentrations:100 nM and 1000 nM (sheet 'Lestaurtinib' of Supplementary Table 1),run:Lestaurtinib_02741_R2,Plate:MR023",85.4 nM
same,potency estimated from few doses,"Q6ZSR9; compound concentrations:100 nM and 1000 nM (sheet 'Lestaurtinib' of Supplementary Table 1),run:Lestaurtinib_02741_R3,Plate:MR023",77.2 nM
same,potency estimated from few doses,"Q6ZSR9; compound concentrations:100 nM and 1000 nM (sheet 'Lestaurtinib' of Supplementary Table 1),run:Lestaurtinib_02748_R1,Plate:MR024",67.4 nM
same,potency estimated from few doses,"Q6ZSR9; compound concentrations:100 nM and 1000 nM (sheet 'Lestaurtinib' of Supplementary Table 1),run:Lestaurtinib_02748_R2,Plate:MR024",46.2 nM
same,potency estimated from few doses,"Q6ZSR9; compound concentrations:100 nM and 1000 nM (sheet 'Lestaurtinib' of Supplementary Table 1),run:Lestaurtinib_02748_R3,Plate:MR024",66.5 nM
same,potency estimated from few doses,"Q6ZSR9; compound concentrations:100 nM and 1000 nM (sheet 'Lestaurtinib' of Supplementary Table 1),run:Lestaurtinib_02752_R1,Plate:MR025",48.7 nM
same,potency estimated from few doses,"Q6ZSR9; compound concentrations:100 nM and 1000 nM (sheet 'Lestaurtinib' of Supplementary Table 1),run:Lestaurtinib_02765_R2,Plate:MR026",131 nM
same,potency estimated from few doses,"Q6ZSR9; compound concentrations:100 nM and 1000 nM (sheet 'Lestaurtinib' of Supplementary Table 1),run:Lestaurtinib_02765_R3,Plate:MR026",71.7 nM
same,potency estimated from few doses,"Q6ZSR9; compound concentrations:100 nM and 1000 nM (sheet 'Lestaurtinib' of Supplementary Table 1),run:Lestaurtinib_02766_R1,Plate:MR027",47.5 nM
same,potency estimated from few doses,"Q6ZSR9; compound concentrations:100 nM and 1000 nM (sheet 'Lestaurtinib' of Supplementary Table 1),run:Lestaurtinib_02766_R2,Plate:MR027",37.3 nM
same,potency estimated from few doses,"Q6ZSR9; compound concentrations:100 nM and 1000 nM (sheet 'Lestaurtinib' of Supplementary Table 1),run:Lestaurtinib_02766_R3,Plate:MR027",47 nM
same,potency estimated from few doses,"Q6ZSR9; compound concentrations:100 nM and 1000 nM (sheet 'Lestaurtinib' of Supplementary Table 1),run:Lestaurtinib_02768_R1,Plate:MR028",48.3 nM
same,potency estimated from few doses,"Q6ZSR9; compound concentrations:100 nM and 1000 nM (sheet 'Lestaurtinib' of Supplementary Table 1),run:Lestaurtinib_02768_R2,Plate:MR028",49.7 nM
same,potency estimated from few doses,"Q6ZSR9; compound concentrations:100 nM and 1000 nM (sheet 'Lestaurtinib' of Supplementary Table 1),run:Lestaurtinib_02768_R3,Plate:MR028",57.7 nM
same,potency estimated from few doses,"Q6ZSR9; compound concentrations:100 nM and 1000 nM (sheet 'Lestaurtinib' of Supplementary Table 1),run:Lestaurtinib_02795_R1,Plate:MR022",67.2 nM
same,potency estimated from few doses,"Q6ZSR9; compound concentrations:100 nM and 1000 nM (sheet 'Lestaurtinib' of Supplementary Table 1),run:Lestaurtinib_02795_R2,Plate:MR022",73.9 nM
same,potency estimated from few doses,"Q6ZSR9; compound concentrations:100 nM and 1000 nM (sheet 'Lestaurtinib' of Supplementary Table 1),run:Lestaurtinib_02802_R1,Plate:MR029",52.5 nM
same,potency estimated from few doses,"Q6ZSR9; compound concentrations:100 nM and 1000 nM (sheet 'Lestaurtinib' of Supplementary Table 1),run:Lestaurtinib_02802_R2,Plate:MR029",43.8 nM
same,potency estimated from few doses,"Q6ZSR9; compound concentrations:100 nM and 1000 nM (sheet 'Lestaurtinib' of Supplementary Table 1),run:Lestaurtinib_02896_R3,Plate:MR030",88 nM
same,potency estimated from few doses,"Q6ZSR9; compound concentrations:100 nM and 1000 nM (sheet 'Lestaurtinib' of Supplementary Table 1),run:Lestaurtinib_03172_R1,Plate:MR031",51.8 nM
same,potency estimated from few doses,"Q6ZSR9; compound concentrations:100 nM and 1000 nM (sheet 'Lestaurtinib' of Supplementary Table 1),run:Lestaurtinib_03172_R2,Plate:MR031",54.5 nM
same,potency estimated from few doses,"Q6ZSR9; compound concentrations:100 nM and 1000 nM (sheet 'Lestaurtinib' of Supplementary Table 1),run:Lestaurtinib_03172_R3,Plate:MR031",57.5 nM
same,potency estimated from few doses,"Q6ZSR9; compound concentrations:100 nM and 1000 nM (sheet 'Lestaurtinib' of Supplementary Table 1),run:Lestaurtinib_03252_R1,Plate:MR032",61.3 nM
same,potency estimated from few doses,"Q6ZSR9; compound concentrations:100 nM and 1000 nM (sheet 'Lestaurtinib' of Supplementary Table 1),run:Lestaurtinib_03260_R2,Plate:MR033",113 nM
same,potency estimated from few doses,"Q6ZSR9; compound concentrations:100 nM and 1000 nM (sheet 'Lestaurtinib' of Supplementary Table 1),run:Lestaurtinib_03260_R3,Plate:MR033",79.5 nM
same,potency estimated from few doses,"SIK2; compound concentrations:100 nM and 1000 nM (sheet 'Lestaurtinib' of Supplementary Table 1),run:Lestaurtinib_02339_R2,Plate:MR001",44.6 nM
same,potency estimated from few doses,"SIK2; compound concentrations:100 nM and 1000 nM (sheet 'Lestaurtinib' of Supplementary Table 1),run:Lestaurtinib_02364_R1,Plate:MR002",53.6 nM
same,potency estimated from few doses,"SIK2; compound concentrations:100 nM and 1000 nM (sheet 'Lestaurtinib' of Supplementary Table 1),run:Lestaurtinib_02367_R1,Plate:MR003",51.8 nM
same,potency estimated from few doses,"SIK2; compound concentrations:100 nM and 1000 nM (sheet 'Lestaurtinib' of Supplementary Table 1),run:Lestaurtinib_02367_R2,Plate:MR003",57.3 nM
